According to PubChem BioAssay AID1159580 (chemical genetic matrix, 2015):
Screen size: about 5,500 compounds; about 2,000 (36%) were called active. Another 18% or so got no clear call; they are omitted. Cut-off read from the data, not from the text of the source: active = normalized growth mostly below about 0.91 (no sharp cut-off); inconclusive = no clear call, values can overlap the other calls; inactive = mostly above about 0.92. Some of the results follow.

Experiment: chemical genetic growth profiling, strain panel (AID 1159580);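 note: tested at 20 µM; growth read once vehicle control cultures reached saturation at 30 °C; 1 = growth at the plate median or of vehicle wells; lower values mean less growth of the strain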
Details: S. cerevisiae deletion strains, growth OD

Measured: normalized growth

CC(C)c1ccc(-c2cc(=O)c3ccccc3o2)cc1
inactive: locus YAR019C, strain CDC15, stronger effect = lower value 0.937 | locus YBL105C, strain PKC1, stronger effect = lower value 0.935 | locus YBR135W, strain CKS1, stronger effect = lower value 0.932 | locus YBR136W, strain MEC1, stronger effect = lower value 0.941 | locus YBR160W, strain CDC28, stronger effect = lower value 0.941 | locus YDL017W, strain CDC7, stronger effect = lower value 0.932 | locus YDL028C, strain MPS1, stronger effect = lower value 0.933 | locus YDL101C, strain DUN1, stronger effect = lower value 0.945 | locus YDL108W, strain KIN28, stronger effect = lower value 0.934 | locus YDL132W, strain cdc53, stronger effect = lower value 0.948 | locus YDL214C, strain PRR2, stronger effect = lower value 0.814 | locus YDR052C, strain DBF4, stronger effect = lower value 0.944 | locus YDR054C, strain cdc34, stronger effect = lower value 0.917 | locus YDR226W, strain ADK1, stronger effect = lower value 0.931 | locus YDR477W, strain SNF1, stronger effect = lower value 0.791 | locus YER123W, strain YCK3, stronger effect = lower value 0.721 | locus YER133W, strain GLC7, stronger effect = lower value 0.762 | locus YFL009W, strain cdc4, stronger effect = lower value 0.921 | locus YFL029C, strain CAK1, stronger effect = lower value 0.932 | locus YFR003C, strain YPI1, stronger effect = lower value 0.928 | locus YFR019W, strain FAB1, stronger effect = lower value 0.864 | locus YFR028C, strain CDC14, stronger effect = lower value 0.915 | locus YGR040W, strain KSS1, stronger effect = lower value 0.728 | locus YGR052W, strain FMP48, stronger effect = lower value 0.759 | locus YGR092W, strain DBF2, stronger effect = lower value 0.569 | locus YHR079C, strain IRE1, stronger effect = lower value 0.849 | locus YHR082C, strain KSP1, stronger effect = lower value 0.875 | locus YHR205W, strain SCH9, stronger effect = lower value 0.82 | locus YIL147C, strain SLN1, stronger effect = lower value 0.932 | locus YJL095W, strain BCK1, stronger effect = lower value 0.82 | locus YJL128C, strain PBS2, stronger effect = lower value 0.86 | locus YJL157C, strain FAR1, stronger effect = lower value 0.832 | locus YJR016C, strain ILV3, stronger effect = lower value 0.922 | locus YJR066W, strain TOR1 (second series), stronger effect = lower value 0.633 | locus YJR066W, strain TOR1, stronger effect = lower value 0.863 | locus YKL067W, strain YNK1, stronger effect = lower value 0.812 | locus YKL101W, strain HSL1, stronger effect = lower value 0.725 | locus YKL193C, strain SDS22, stronger effect = lower value 0.928 | locus YKL203C, strain TOR2, stronger effect = lower value 0.836 | locus YLR133W, strain CKI1, stronger effect = lower value 0.855 | locus YLR403W, strain SFP1, stronger effect = lower value 0.858 | locus YML070W, strain DAK1, stronger effect = lower value 0.698 | locus YMR001C, strain CDC5, stronger effect = lower value 0.921 | locus YMR205C, strain PFK2 (second series), stronger effect = lower value 0.846 | locus YMR277W, strain FCP1, stronger effect = lower value 0.917 | locus YNL006W, strain LST8, stronger effect = lower value 0.932 | locus YNL020C, strain ARK1, stronger effect = lower value 0.833 | locus YNL161W, strain CBK1, stronger effect = lower value 0.934 | locus YNL183C, strain NPR1, stronger effect = lower value 0.861 | locus YNL207W, strain RIO2, stronger effect = lower value 0.924 | locus YNL222W, strain SSU72, stronger effect = lower value 0.934 | locus YNL307C, strain MCK1 (second series), stronger effect = lower value 0.809 | locus YOL078W, strain AVO1, stronger effect = lower value 0.928 | locus YOL136C, strain PFK27, stronger effect = lower value 0.792 | locus YOR061W, strain CKA2, stronger effect = lower value 0.822 | locus YOR119C, strain RIO1, stronger effect = lower value 0.778 | locus YOR231W, strain MKK1, stronger effect = lower value 0.799 | locus YOR329C, strain SCD5, stronger effect = lower value 0.939 | locus YPL031C, strain PHO85, stronger effect = lower value 0.781 | locus YPL153C, strain RAD53, stronger effect = lower value 0.716 | locus YPL204W, strain HRR25, stronger effect = lower value 0.724 | locus YPL209C, strain IPL1, stronger effect = lower value 0.937 | locus YPR025C, strain CCL1, stronger effect = lower value 0.937 | locus YPR106W, strain ISR1, stronger effect = lower value 0.926 | locus YPR111W, strain DBF20, stronger effect = lower value 0.918 | strain NNK1, stronger effect = lower value 0.921 | strain TSCII, stronger effect = lower value 0.929
active: locus YHR030C, strain SLT2, stronger effect = lower value 0.631 | locus YKL048C, strain ELM1, stronger effect = lower value 0.797 | locus YLR113W, strain HOG1, stronger effect = lower value 0.596 | locus YPL256C, strain CLN2, stronger effect = lower value 0.714
